Source: PubChem BioAssay
Giardia killer – Small Molecules that selectively kill Giardia lamblia: qHTS; actives 0.15% (n = 340,000); Giardia lamblia trophozoite viability; activity change, % at 7.66 µM, hits read low; in the data active = activity change below about -80%; inconclusive = between about -30% and that limit;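 note: parasites exposed to compound for two days anaerobically before the ATP read; % is set by controls: 0 for no effect and ±100 for the full control effect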
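Each well holds 100 Giardia trophozoites and compound. After two days (48 hrs) at 37 deg C in anaerobic conditions, ATP is quantified by luminescence.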
KB-V1 MDR tox – qHTS assay for MDR1-selective chemotherapeutics: Primary screen using the drug-selected MDR subline cells KB-V1. Potency, µM (top dose mostly 46.1 µM), most hits filed as cytotoxic. AID 1347076, 2019. actives 3.4% (n = 400,000). KB-V1 MDR cells viability, CellTiter-Glo, 72 h; note: potency is the fitted concentration of half-maximal effect; % is set by controls: 0 for no effect and ±100 for the full control effect; nearly all actives have a fitted effect of over 60% in size
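Luminescent ATP read-out (CellTiter-Glo, 10 min) measures survival of drug-selected KB-V1 MDR cells after 72 h, 37 degrees C compound exposure. Medium: phenol-red-free DMEM, 10% FBS. Values from fitted concentration-response curves.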
KB-3-1 tox – qHTS assay for MDR1-selective chemotherapeutics: Primary screen using the parental adenocarcinoma cell KB-3-1; KB-3-1 viability, CellTiter-Glo ATP luminescence, 72 h; Potency, µM (series often up to 46.1 µM), hits mostly cytotoxic; actives 1.4% (n = 400,000); AID 1347075, 2019; note: potency is the fitted concentration of half-maximal effect; % is set by controls: 0 for no effect and ±100 for the full control effect; nearly all actives have a fitted effect of over 60% in size
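Cells are dispensed, compounds pinned in, plates held at 37 °C for 72 h, then CellTiter-Glo is added and luminescence read after 10 minutes. Cell line: parental KB-3-1 in phenol-red-free DMEM, 10% FBS.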
S-ASM inh – Inhibitors of Secretory Acid Sphingomyelinase (S-ASM): qHTS | Sphingomyelin phosphodiesterase (Homo sapiens), P17405 | placental ASM, HMU-PC fluorogenic substrate, 60 min | Potency, µM (series often up to 57.5 µM), for the others: at the top dose activity change, negative = inhibition, actives largely listed as inhibitors | actives 0.006% (n = 340,000) | AID 504937, 2011; note: potency is the fitted concentration of half-maximal effect
Target sequence (P17405 47-631 limits assumed): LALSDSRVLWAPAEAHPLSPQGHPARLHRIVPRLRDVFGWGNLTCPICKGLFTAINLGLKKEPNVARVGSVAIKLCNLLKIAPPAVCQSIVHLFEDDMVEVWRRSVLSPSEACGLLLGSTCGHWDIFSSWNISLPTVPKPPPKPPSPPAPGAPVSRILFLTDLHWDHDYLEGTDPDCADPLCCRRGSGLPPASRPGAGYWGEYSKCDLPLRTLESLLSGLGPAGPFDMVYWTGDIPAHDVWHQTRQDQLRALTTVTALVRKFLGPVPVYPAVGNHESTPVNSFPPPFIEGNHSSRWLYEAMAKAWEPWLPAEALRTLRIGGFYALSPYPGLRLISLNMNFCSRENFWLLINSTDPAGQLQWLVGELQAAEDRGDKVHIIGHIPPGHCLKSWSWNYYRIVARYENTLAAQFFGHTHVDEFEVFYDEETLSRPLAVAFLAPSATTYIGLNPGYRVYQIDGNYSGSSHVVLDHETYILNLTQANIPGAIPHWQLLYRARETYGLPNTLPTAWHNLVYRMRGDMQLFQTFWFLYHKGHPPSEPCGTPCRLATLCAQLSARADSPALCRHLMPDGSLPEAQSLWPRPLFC
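Human placenta-derived ASM preincubated with compound 10 min at room temperature, then reacted with 9 uM (final) fluorogenic HMU-PC substrate for 60 min at 37 C. Stop solution raises pH to 10; fluorescence read at Ex 386/Em 447 nm.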
MCF10A rereplic – A quantitative high throughput screen for small molecules that induce DNA re-replication in MCF 10a normal breast cells | MCF 10A DNA re-replication, Hoechst nuclear intensity, 48 h | Potency, µM (doses to about 46.1 µM), for inactives: top-dose activity, positive = re-replication, usual class: activators | actives 2.9% (n = 350,000); note: potency is the fitted concentration of half-maximal effect; % of control where 0% means no effect; nearly all actives have a fitted effect of over 50% in size
SW480 rerep – A quantitative high throughput screen for small molecules that induce DNA re-replication in SW480 colon adenocarcinoma cells. actives 1.8% (n = 340,000). Potency, µM (titrated, usually from 46.1 µM), without a hit: at the highest dose re-replication activation, actives largely listed as activators. SW480 DNA re-replication, Hoechst DNA content imaging, 48 h; note: potency is the fitted concentration of half-maximal effect; % of control where 0% means no effect; nearly all actives have a fitted effect of over 55% in size
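SW480 cells exposed to compounds for 48 hr at 37 C, 5% CO2, then Hoechst-stained 40 min. Nuclear DNA content imaged by fluorescence scanning (405 nm excitation, 500-530 nm emission); re-replication scored as increased high-intensity nuclei.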
* hit, by the source's call; i = inactive; u = inconclusive; x = no result shown; [ ] = another dose, or the depositor's remark. Shown are actives, neighbours in structure and some others; about 6.9% of the full set was active somewhere. Unless noted, calls come from the whole dose curve; as a rule, active = well fitted curve in the direction sought with a large enough effect; inconclusive = small, poorly fitted or top-dose-only effect, or another doubt; inactive = no such curve, though single readings can be large; an effect the other way counts as inactive or inconclusive.

SMILES	Giardia killer	KB-V1 MDR tox	KB-3-1 tox	S-ASM inh	MCF10A rereplic	SW480 rerep
C[C@H](CO)N1C[C@H](C)[C@@H](CN(C)S(=O)(=O)c2cccs2)Oc2ccc(NC(=O)Nc3ccc4c(c3)OCO4)cc2C1=O	-11	i	i	-9%	-3%	-3%
O=C(NCc1ccc2c(c1)OCO2)c1ccc2c(c1)S(=O)(=O)c1ccccc1C2=O	-3	i	i	-3%	-12%	-29%
CC(C)(C)NC(=S)Nc1ccc(Br)cc1	0	i	i	2%	16%	1%
Cc1ccc(S(=O)(=O)N(CC(=O)N=Nc2c(O)[nH]c3ccccc23)c2cccc(C)c2)cc1	1	21µM*	21µM*	u	u	u
CC(C)CC1=NN2C(=N)/C(=C\c3coc4ccccc4c3=O)C(=O)N=C2S1	-19	i	i	10%	8%	-6%
Cc1ccc(NC(=O)NC2CCCc3ccccc32)cc1 (centres undefined)	26	i	u	-1%	3%	44%
CCc1nc2ccccc2n1CC(=O)NC1CCS(=O)(=O)C1 (centres undefined)	-5	i	i	5%	-5%	-6%
CC(C)OC(=O)/C(=C/c1ccc(Br)cc1)NC(=O)c1ccco1	8	16µM*	i	-1%	3%	-61%
O=C(Nc1ccc2c(c1)OCCO2)c1ccccc1Cl	x	i	i	x	x	x
COc1ccccc1C(=O)NCCC(=O)N1CCN(S(=O)(=O)c2ccc(Cl)cc2)CC1	-21	i	i	-1%	-4%	-23%
Cc1ccn2c(=O)c(NC(=O)c3cccc([N+](=O)[O-])c3C)c(C)nc2c1	x	i	u	x	x	x
Cc1ccc(CCNC(=O)c2c(C)nn(-c3ccc(F)cc3)c2-n2cccc2)cc1	x	5.8µM*	3.3µM*	x	x	x
CCc1cc2c(=O)[nH]c(-c3ccccn3)nc2s1	-7	u	12µM*	13%	12µM*	6.5µM*
COC(=O)c1ccccc1-c1ccc(/C=N/NC(N)=O)o1	0	5.2µM*	15µM*	62%	-4%	-18%
O=S(=O)(c1ccc(F)cc1)N1CCN(CC(O)COCc2ccccc2)CC1 (centres undefined)	1	21µM*	i	2%	-3%	-2%
CCC1=Nc2cc(C(=O)NCCc3ccccc3)ccc2Sc2ccc(Cl)cc21	x	i	10µM*	x	x	x
CCN1C(=O)CCN(C2CCCC2)c2nc(Nc3ccc(C(=O)NC4CCN(C)CC4)cc3OC)ncc21	-4	i	9.2µM*	-2%	10µM*	18%[9.22 µM]
COCCN=C1NN=C(c2cc(C)n(CC3CCCO3)c2C)CS1 (centres undefined)	-15	i	i	-4%	-6%	9%
CCCCCC(O)(c1ccc(OCC)cc1)C(CN1CCOCC1)c1ccccc1 (centres undefined)	-8	u	u	-11%	u	26µM*
CCOc1ccc(OCCC(=O)OCC(=O)NCCc2ccc(S(N)(=O)=O)cc2)cc1	2	u	u	7%	-8%	u
Brc1ccccc1C1CC(c2ccccc2)=Nc2ccccc2N1 (centres undefined)	-15	i	i	-12%	23µM*	u
Cc1c(Cc2ccccc2)sc(/N=C/c2c(O)ccc3ccccc23)c1C(N)=O	-27	u	i	i	12µM*	u
O=S1(=O)CC(O)C(NCc2cccnc2)C1 (centres undefined)	14	i	i	1%	5.2µM*	2.1µM*
COc1ccc(CCN2C(=O)NC(NC(=O)CCc3ccccc3)(C(F)(F)F)C2=O)cc1OC (centres undefined)	21	21µM*	i	1%	0%	2%
CN=c1sc2c(n1C)C(=O)c1ccccc1C2=O	u	u	u	-6%	8.2µM*	13µM*
SMILES	Giardia killer	KB-V1 MDR tox	KB-3-1 tox	S-ASM inh	MCF10A rereplic	SW480 rerep
CC(C)CNC(=O)c1cccc(NC(=O)CSc2ccc(Cl)cc2)c1	-30	i	i	-1%	0%	x
CCOC(=O)C1CCN(C(c2ccc(C)cc2)c2sc3nc(-c4ccco4)nn3c2O)CC1 (centres undefined)	x	i	i	x	x	x
COC(=O)CSc1nc2cc(OC)ccc2n1C	-7	i	i	0%	1%	-6%
Cc1ccc(-c2nnc(SCC(=O)N/N=C/c3c(C)nn(-c4ccccc4)c3C)n2-c2ccccc2)cc1	-2	15µM*	u	-13%	u	u
O=C(NCc1ccccc1)c1ccc(CS(=O)(=O)Cc2ccccc2F)o1	-1	16µM*	i	2%	-3%	-21%
CC(Sc1nc(-c2ccccc2)cc(C(F)(F)F)n1)C(=O)N1CCCCC1 (centres undefined)	-1	u	i	-8%	21µM*	u
COc1ccc(-c2nn(-c3ccccc3)cc2/C=N/NC(N)=S)cc1OC	-4	u	i	-12%	1.6µM*	2.1µM*
O=C(CN(Cc1ccc(F)cc1)C(=O)CCC(=O)Nc1nccs1)NCc1ccccc1	5	i	i	0%	0%	-1%
Cc1cc2c(cc1C)C(=O)CCC2	x	i	i	x	x	x
Cc1cccc(CNC(=O)c2cnc3c(-c4cccc(C)c4)c(C)nn3c2C)c1	x	i	i	x	x	x
CCOC(=O)c1ccc(NC(=O)CC(=O)Nc2ccc3nc4n(c(=O)c3c2)CCCCC4)cc1	x	i	i	x	x	x
CC1(C)C2CC[C@]1(C)[C@@H](O)C2	x	x	x	x	-2%	1%
NS(=O)(=O)c1ccc(CCNC(=O)C2COc3ccccc3C2)cc1 (centres undefined)	x	u	i	x	x	x
N#Cc1c(-c2ccccc2)cc(-c2cccs2)nc1SCC(=O)O	34	i	i	126%	29%	-2%
COC(=O)Cc1ccc(NC(=S)Nc2cccc(C)n2)cc1	6	21µM*	u	-3%	-7%	-8%
CC(C)N(C(=O)[C@H]1C[C@H](CC(=O)NCCCN(C)C)C(=O)N2CCc3c([nH]c4ccc(Cl)cc34)[C@]12C)C(C)C	12	i	i	-7%	u	18µM*
O=C1c2ccccc2C(=O)N1Nc1ccccc1	6	i	i	2%	u	3%
O=C(c1ccoc1)N1CCN(c2cc(-c3ccccc3)nc3cc(-c4ccccc4)nn23)CC1	x	u	16µM*	x	x	x
CC1Cc2ccccc2N1c1ncnc2nc[nH]c12 (centres undefined)	-1	i	9.2µM*	-1%	24%	-11%
CCOC(=O)Cc1csc(/N=C/c2c(O)n(-c3ccc(C)c(C)c3)c(=O)c3ccccc23)n1	19	10µM*	u	21%	u	0%
